Sampled rows, rich in hits. Any-hit rate of the full collection: about 5.9%.
Coupling enz: coupling enzyme interference in Giardia aldolase counter-screen. coupling enzyme system counterscreen, AmpLite Red fluorescence. activity change, negative = inhibition, % at 58.2 µM, hits read low. actives 0.67% (n = 290,000). AID 2472; in the data active = activity change below about -30%
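Coupling enzymes only (glyceraldehyde-3-phosphate) + compound, at 57.5 uM final, 10 min RT; add substrate/coupling/AmpLite Red mix, 20 min RT; fluorescence ex 525/em 598 nm. Actives flag coupling-system interference.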
RORgamma inh: inhibitors of mouse ROR gamma transcriptional activity; AID 2551; P51450; Drosophila S2 Gal4-RORgamma UAS-luciferase reporter, 20 h; actives 5.4% (n = 310,000); Potency, µM (series often up to 53.6 µM), without a hit: at the highest dose activity change, negative = inhibition, actives largely listed as inhibitors; note: potency is the fitted concentration of half-maximal effect; nearly all actives have a fitted effect of over 60% in size
Target sequence (P51450 whole entry, looked up, the tested form may be a part): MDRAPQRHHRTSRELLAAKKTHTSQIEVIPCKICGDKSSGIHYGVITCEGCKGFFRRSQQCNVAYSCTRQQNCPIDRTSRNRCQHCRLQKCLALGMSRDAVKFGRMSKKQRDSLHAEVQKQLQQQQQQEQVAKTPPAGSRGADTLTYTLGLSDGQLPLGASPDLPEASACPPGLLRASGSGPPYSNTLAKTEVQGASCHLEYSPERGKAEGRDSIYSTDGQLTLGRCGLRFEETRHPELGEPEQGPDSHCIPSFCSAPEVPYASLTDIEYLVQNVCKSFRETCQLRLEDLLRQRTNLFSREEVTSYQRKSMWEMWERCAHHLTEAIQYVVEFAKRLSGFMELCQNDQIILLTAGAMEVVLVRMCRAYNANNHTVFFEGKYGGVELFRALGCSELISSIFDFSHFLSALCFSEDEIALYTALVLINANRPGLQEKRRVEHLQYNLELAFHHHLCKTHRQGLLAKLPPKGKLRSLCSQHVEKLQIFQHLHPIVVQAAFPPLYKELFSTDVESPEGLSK
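Luminescence from a UAS-regulated Photinus luciferase reporter in stably transfected Drosophila Schneider cells is measured; decreased signal marks ROR gamma inhibition. Fusion expression is induced by 700 uM copper sulfate for 20 hr.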
GALK inh: inhibitors of human galactokinase. Purified GALK, Kinase-Glo residual ATP luminescence. Potency, µM (top dose mostly 57.5 µM), without a hit: at the highest dose activity change, negative = inhibition, actives largely listed as inhibitors. actives 0.007% (n = 270,000); note: potency is the fitted concentration of half-maximal effect
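GALK at 5 nM final was combined with compound, 35 uM ATP and 100 uM galactose in HEPES pH8.0 with MgCl2 and DTT. The reaction ran one hour at room temperature before luminescent ATP detection.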
rTrxR1 inhibitor: rat TrxR1 inhibition; O89049; recombinant rTrxR1, NADPH fluorescence consumption, selenite substrate; Potency, µM (highest dose often 114 µM), inactives show top-dose activity change, negative = inhibition, actives largely listed as inhibitors; actives 1% (n = 390,000); note: potency is the fitted concentration of half-maximal effect; nearly all actives have a fitted effect of over 65% in size
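Rat TrxR1 (90 nM in the dispensed reagent) was pre-reduced with 400 uM NADPH for 5 min at room temperature, then incubated with compound for 15 min. After 400 uM selenite was added, NADPH fluorescence (Ex 340/Em 450 nm) was followed for 8 min.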
VP16 counter: counter-screen for ROR gamma inhibitors: Gal4-VP16 reporter; Drosophila S2 Gal4-VP16 UAS-luciferase, luminescence, 20 h; Potency, µM (titrated, usually from 53.6 µM), for inactives: at the top dose activity, negative = inhibition, actives largely listed as inhibitors; actives 3.5% (n = 310,000);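 note: Gal4-VP16 expression switched on by copper sulfate through the metallothionein promoter; potency is the fitted concentration of half-maximal effect; nearly all actives have a fitted effect of over 50% in size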
TrxR1 substrate: is turned over as a substrate by rat TrxR1; O89049; purified TrxR1 substrate turnover, NADPH consumption readout; Potency, µM (series often up to 114 µM), without a hit: at the top dose activity change, negative = substrate turnover; actives 0.01% (n = 390,000); AID 588456; note: potency is the fitted concentration of half-maximal effect; nearly all actives have a fitted effect of over 50% in size
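Rat TrxR1, dispensed at 90 nM, was prereduced with 400 uM NADPH (final) for 5 min at ~22 deg C, then incubated with compound 15 min before 400 uM selenite. A first-read NADPH fluorescence drop versus no-compound background flagged substrates.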
* = called active by the depositor; ? = inconclusive; · = no result shown; ! = not active in a repeat; [ ] = dose if it differs, or a comment. Unless noted, calls come from the whole dose curve; as a rule, active = well fitted curve in the direction sought with a large enough effect; inconclusive = small, poorly fitted or top-dose-only effect, or another doubt; inactive = no such curve, though single readings can be large; an effect the other way counts as inactive or inconclusive. % is set by controls: 0 for no effect and ±100 for the full control effect.

SMILES | Coupling enz | RORgamma inh | GALK inh | rTrxR1 inhibitor | VP16 counter | TrxR1 substrate
CCc1ccc(OCCn2c(C3CC(=O)N(Cc4ccc(F)cc4)C3)nc3ccccc32)cc1 (stereo not given) | · | · | · | 8% | · | -5%
O=c1c(C/C=C/c2ccccc2)c(O)nc2n1CCCS2 | 2 | 6% | 5% | ? | -1% | -10%
O=C(Nc1nc(-c2ccccn2)cs1)c1cc2ccccc2o1 | -4 | 1.6µM* | 5% | 7% | 11µM* | -2%
CC(C)(C)c1ccc(S(=O)(=O)N2CCN(CCC#N)CC2)cc1 | 2 | ? | 0% | 16%[57.1 µM] | 1% | -10%[57.1 µM]
CCN(CC(=O)Nc1cccc(F)c1)Cc1nc2ccccc2c(=O)[nH]1 | -11 | ? | 4% | 31%[57.1 µM] | ? | 9%
CC1CN(c2ccc([N+](=O)[O-])c(NCCOc3ccc(Cl)cc3)c2)CC(C)N1 (stereo not given) | -1 | ? | 0% | 30% | 18µM* | 6%[2.29 µM]
COc1ccccc1NC(=S)NC1CCC(CC2CCC(NC(=S)Nc3ccccc3OC)CC2)CC1 (stereo not given) | -6 | 3.5µM* | 0% | -4% | 3.2µM* | -9%
O=C1c2c(O)ccc(O)c2C(=O)c2c(NCCNCCO)ccc(NCCNCCO)c21 | -20 | 10µM*! | · | -13%[11.4 µM] | ? | -5%[11.4 µM]
CC(=O)OCC(=O)C1(O)CCC2C3CCC4=CC(=O)C=CC4(C)C3C(=O)CC21C (stereo not given) | · | · | · | 10% | · | 5%
O=C(CCCn1c(SCc2cccc(F)c2)nc2ccccc2c1=O)NCC1CCCO1 (stereo not given) | 1 | ? | -4% | 5% | 14% | -2%
O=C(NN1C(=O)/C(=C/C=C/c2ccco2)SC1=S)c1ccccc1O | 4 | -2% | 3% | 56µM* | 3% | -17%
Cc1cc(-c2n[nH]c(=S)n2/N=C/c2cccc([N+](=O)[O-])c2)n[nH]1 | 1 | -16% | 0% | ? | -12% | -5%
CNC(=S)Nc1ccc([N+](=O)[O-])c(C)c1 | 3 | 10µM* | 0% | ? | ? | -10%
CN(NS(=O)(=O)c1ccc(Cl)cc1)c1ncc(C(F)(F)F)cc1Cl | -3 | 2.2µM* | -1% | 11% | 3.2µM* | -1%
Cn1nc(C(C)(C)C)cc1C(=O)NCc1ccc2c(c1)OCO2 | · | -13% | 6% | -7% | 1µM* | -6%
CC#CC(=O)Nc1cc2c(Nc3ccc(F)c(Cl)c3)ncnc2cn1 | -44* | -1% | · | · | 4% | ·
Fc1cc(NC(=S)NCc2ccc(CNC(=S)Nc3ccc(Cl)c(F)c3)cc2)ccc1Cl | 1 | -33% | 0% | 9% | -10% | -1%
COCCCNC(=S)NNC(=O)C1CC1c1ccc(C(C)(C)C)cc1 (stereo not given) | 2 | 4.5µM* | -1% | 8%[0.0914 µM] | -13% | 1%
COc1ccc(OC)c(NC(=O)c2cc(-c3cc(C)ccc3O)n[nH]2)c1 | 0 | -44% | -1% | 11%[57.1 µM] | ? | -14%[57.1 µM]
Cc1cc(Sc2nc(N)ncc2[N+](=O)[O-])ncn1 | 1 | 0.79µM* | 4% | 1.6µM* | ? | 10%[57.1 µM]
Cc1ccc(C)c(-n2c3nc(=O)[nH]c(=O)c-3cc3cc([N+](=O)[O-])ccc32)c1 | -47* | 10µM* | -6% | ? | 11µM* | -20%
CC(C)OC(=O)CSc1nc(N)c(C#N)cc1C#N | -1 | 34% | 0% | -5% | 6% | 8%
CC(=O)N1CCN(S(=O)(=O)c2cccc(C(=O)Nc3nc4ccccc4[nH]3)c2)CC1 | -3 | ? | 0% | 11%[57.1 µM] | -23% | 7%[57.1 µM]
COc1cccc(Sc2nc(N(C)C)ncc2S(=O)(=O)c2ccc(Cl)cc2)c1 | · | · | · | 19% | · | 6%
COc1ccc(-c2c(C)oc3cc(O)cc(O)c3c2=O)cc1OC | 3 | ? | -4% | -6% | 24% | 2%
SMILES | Coupling enz | RORgamma inh | GALK inh | rTrxR1 inhibitor | VP16 counter | TrxR1 substrate
COc1ccccc1/C=C/C=N/n1c(-c2cc(-c3ccccc3)n[nH]2)n[nH]c1=S | 0 | ? | -7% | -2%[57.1 µM] | 4% | -6%
COC(=O)c1ccc(NC(=O)CSc2nnc(-c3ccccc3Br)n2-c2ccccc2)cc1 | · | · | · | 16%[11.4 µM] | · | 13%[57.1 µM]
COc1ccc(S(=O)(=O)N2CCN(C(=O)C3COc4ccccc4O3)CC2)cc1 (stereo not given) | · | · | · | 50µM* | · | -4%
C/C(CC(=O)Nc1cc(C)ccn1)=N\NC(=O)c1cccc(C)c1O | 3 | 11µM* | -3% | 2% | 5µM* | 2%
CCOc1ccc(C(=O)Nc2ccccc2C(=O)O)cc1 | -16 | 6.3µM* | -2% | 23%[57.1 µM] | ? | 8%[57.1 µM]
Cc1ccc(/C=C/C(=O)c2nc3ccccc3[nH]2)cc1 | 0 | 6.3µM* | · | -14% | ? | -7%
COc1ccc(NC(=O)C(C)n2nc(-c3ccc(C)c(C)c3)ccc2=O)cc1OC (stereo not given) | · | · | · | 11% | · | 12%
O=C1CSC(=S)N1c1cccc(O)c1 | -2 | 13µM* | 0% | -2% | -6% | -2%
O=C(Nc1nc(-c2ccc(Cl)s2)cs1)c1ccco1 | 1 | -29% | 2% | 18%[57.1 µM] | 17% | 4%[57.1 µM]
COc1ccc2ccccc2c1C1CC(=O)N2CN(Cc3ccco3)CSC2=C1C#N (stereo not given) | -18 | 10µM* | 1% | ? | ? | -11%
COc1ccc2nc(N/C(N)=N/C(=S)Nc3c(C)cccc3C)nc(C)c2c1 | -2 | 16% | 2% | 9% | -6% | 22%
O=C(O)c1ccc(N/N=C/c2ccc(-c3ccc(Br)cc3)o2)cc1 | 6 | ? | -4% | -7% | -4% | 0%
CCOc1cc(/C=N/NC(=O)c2nn(C)cc2Br)ccc1OCc1ccccc1Cl | -2 | 35% | · | -5% | 4% | -11%
S=c1[nH]nc(-c2cccnc2)n1-c1ccc2c(c1)OCCO2 | 0 | ? | 0% | 0%[57.1 µM] | 25% | 1%
Cc1sc2nc(COC(=O)c3ccc(O)cc3)[nH]c(=O)c2c1C | 2 | -18% | 5% | 23% | 4% | -2%
Cc1ccc(-c2cc(C(=O)N3CCN(c4ccccc4)CC3)c3ccccc3n2)cc1C | · | · | · | 22%[57.1 µM] | · | 1%[57.1 µM]
Fc1ccc(-c2n[nH]c(=S)n2-c2ccc3c(c2)OCCO3)cc1 | -1 | 13µM* | 6% | -26% | -25% | -3%
CCOc1ccc(NC(c2ccccn2)c2oc(CO)cc(=O)c2O)cc1 (stereo not given) | -19 | -40% | 0% | ? | -4% | 0%
Brc1cccc(-c2nnc(SCc3nc4ccccc4[nH]3)o2)c1 | -8 | 11µM* | -1% | -5% | -17% | 0%
O=C(NC(=S)Nc1nc(-c2cccc([N+](=O)[O-])c2)cs1)c1cc(Cl)ccc1Cl | 1 | ? | 6% | 28µM* | 7% | 3%[57.1 µM]
CN(Cc1ccccc1F)c1ncnc2sccc12 | -1 | 7% | 0% | 2% | 7% | 7%
CCN1C/C(=C/c2ccc(OC)c(O)c2)C(=O)/C(=C/c2ccc(OC)c(O)c2)C1 | -6 | 6.3µM* | 0% | -14%[57.1 µM] | ? | -2%[57.1 µM]

Screening data from PubChem.
